SMILES strings stand for the structures. This is part of a sample that, as a whole, favours compounds with a hit. Of some 83,000 tested, about 20% had one in any assay.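 48-hour exposure, single concentration, 96-well plates; percent growth endpoint where 0 means no net growth. Active: below 10.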 Values without a mark were called inactive. Activity calls are given as the source filed them.

For this experiment, the system named is MDA-MB-468 breast. Briefly: NCI-60 one-dose screen, 48 h (100 = growth as untreated, 0 = no growth, -100 = all killed). The settings on record: 10 µM unless noted.
Regarding `Cc1ccncc1C(=O)O`, the growth was 101%. Next, `C[C@@H](CO)[C@@H]1CCC=C2CC[C@]3(C)[C@H](CC[C@@H]4[C@@]5(C)CCCNC(C)(C)[C@@H]5CC[C@]43C)[C@H]21`: -15.2% (active).

For `COC12C=C/C(=C(/C(=O)OCc3ccccn3)C(=O)CCCCCCCCC3(OC)C=C/C(=C(/C(=O)OCc4ccccn4)C(=O)CCCCCCCC1)O3)O2`, the growth was -32.5% (active). Next, `Clc1ccc(-c2noc(/C=C\c3ccccc3)n2)cc1`: 97.7%; `COc1cccc(C(=O)Cn2cc(/C=C(\C#N)S(=O)(=O)c3ccccc3)c3ccccc32)c1`: 104%. Next, `CCOC(=O)c1cc2c(n1Cc1ccccc1OC)-c1oncc1CCC2`: 7.1% (active); `CC(=O)Nc1cccc(Nc2nc(N[C@H](C)c3ccccc3)c3ccccc3n2)c1`: 6.66% (active); `FC(F)(F)Oc1cccc(-c2cc(NCCCCCCNc3cc(-c4cccc(OC(F)(F)F)c4)nc4ccc(N5CCCC5)cc34)c3cc(N4CCCC4)ccc3n2)c1`: -68.1% (active). Next, `Nc1c(C(=O)Nc2cccc(Cl)c2)sc2ncc(Cl)cc12`: 95.3%; `O=C1Nc2ccccc2C2c3cccn3-c3ccccc3N12` (configuration not stated): 47.8%. As for `O=C(NCCN1CCCC1)c1ccc(-c2nc3ccc4[nH]ncc4c3c3c2CCCC3)cc1`, the growth is -43.9% (active).

On to `CCOc1cc(Br)c(C(C)NC(=O)c2cccc(OC)c2)cc1OCC` (configuration not stated), for which the growth was 52.6%. Next, `C#Cc1cccc(NC(=O)Nc2ccc(NC(=O)CCl)cc2)c1`: -53.7% [8.25 µM] (active); `Fc1ccc([C@@H]2CCNC[C@H]2COc2ccc3c(c2)OCO3)cc1`: 36.1%; `N#CSCC1CC(O)(c2ccccc2)CC(c2ccc(F)cc2)O1` (configuration not stated): 5.99% (active). Next, `N#CC1c2ccccc2-c2ccccc2N1C(=O)c1ccccc1` (configuration not stated): 32.9%. Next, `N#C/C(=C\c1ccc([N+](=O)[O-])s1)c1nc2cc(Cl)ccc2s1`: 93.7%.

`Nc1c(S(=O)(=O)O)cc2c3c(cccc13)C(=O)OC2=O`: the growth was 85.9%. Next, `NC1=C(C/C(N)=N\O)C(c2ccccc2Cl)c2c(ccc3ccccc23)O1` (configuration not stated): 61.6%. As to `O=C(Nc1cccc(Cl)c1)Nc1nc2cc([N+](=O)[O-])ccc2o1`, the growth was 53.4%. With `CN1CCN(CC(=O)Nc2ccc(-c3nc4ccccc4s3)cc2)CC1`, the growth is -11.4% (active).

With `Nc1nc(-c2ccccc2Br)nn1-c1nc2ccccc2s1`, the growth is 103%. For the compound `COc1ccc2c(Nc3ccc(NS(C)(=O)=O)cc3)c3ccccc3nc2c1`, the growth was -59.5% (active). Next, `Cn1c(-c2ccccc2)cc(=O)cc1-c1ccccc1`: 68.7%; `COc1ccc(-c2cc(/C=C/C(=O)c3ccc(N)cc3)[nH]n2)cc1OC`: -1.28% (active). Next, `NCCOc1ncccc1/C=C1\c2ccccc2-c2ccc([N+](=O)[O-])cc21`: -39.2% (active); `CC1(C)N=C(N)N=C(N)N1c1ccc(CCc2ccccc2)c(Cl)c1`: -28.3% (active). Next, `O=c1c2c(=NCCN3CCCC3)cc3c(=O)n(CCCN4CCOCC4)c(=O)c4ccc(c(O)n1CCCN1CCOCC1)c2c4-3`: -49.4% (active).

On to `CCCCCCCCCC[C@@H](C)[C@@H]1CC(=O)N[C@H]([C@@H](C)O)C(=O)N[C@@H](C)C(=O)N[C@H](C)C(=O)N[C@@H](CCC(N)=O)C(=O)N[C@H](Cc2ccc(O)cc2)C(=O)N[C@@H](C(C)CC)C(=O)O1` (some centres not stated), for which the growth is 2.46% (active).

On to `CC1=C(SCCC(=O)OC(C[Se]C2=C(C)C(=O)c3ccccc3C2=O)C(=O)NCCCCCC(=O)OCc2ccccc2)C(=O)c2ccccc2C1=O` (configuration not stated), for which the growth was 30.5%. Under `Cn1ncc2c(Nc3ccc(Br)cc3)nc(Nc3ccc(Br)cc3)nc21` stands 51.4%. Under `COc1ccc(C(=O)c2cc(OC)c(OC)c(OC)c2)cc1OC(=O)CCl` stands 63.4%. Next, `O=C(/C(=N/O)c1ccccc1)c1ccccc1`: 93.1%; `O=C(O)c1ccc(-n2cc(CNc3cccc(Cl)c3)c(-c3ccc(F)cc3)n2)cc1`: 109%; `C#CCOC(=O)[C@@H]1CCCN1CC#C`: 75.4%. As for `O=C(NCCCNc1cc(-c2cn(-c3ccccc3)nc2-c2cccc(O)c2)ccn1)c1cccc(O)c1`, the growth is 29.3%. Under `COc1cc(OC)c(C(=O)/C=C/c2cccc(C(F)(F)F)c2)c(OC)c1` stands -9.39% (active).
